# High-throughput results (PubChem)
# aSyn 5UTR act – Activators via SNCA 5'UTR binding, MLPCN. alpha-synuclein 5'UTR reporter, activators screen. activity score, % (tested at 7.5 µM), hits read low. actives 7.1% (n = 300,000). AID 1814; in the data active means activity score below about -60%
# The depositor's hits bear a star. Only a sample is shown.
SMILES,aSyn 5UTR act
COc1c(O)ccc(/C=N/NC(=O)c2ccc3c(c2)OCCO3)c1[N+](=O)[O-],-110.4*
CC1CCN(C(=O)c2cc3ccccc3c(=O)o2)CC1,-77.7*
C/C(=N/NC(=O)c1ccoc1C)c1ccc(NC(=O)C2CCCC2)cc1,-120.9*
COc1ccc(C)cc1Nc1nc(N)c2ccccc2n1,-101.7*
O=C(Cc1ccccc1)Nc1nc2ccccc2s1,-102.2*
NC(N)=N/N=C/c1ccc(OCc2ccc(Cl)cc2)cc1,-66.0*
Cc1sc2ncnc(NCC(O)c3ccccc3)c2c1C (stereo not given),-103.9*
CSc1cccc(NC(=S)Nc2cc(C)ccc2C)c1,-139.5*
COc1ccc(CNC(=O)c2ccc(-c3ccccc3)cc2)cc1,-114.7*
COc1cccc(NC(=O)COc2cc(O)c3c(c2)OC(C)(C)CC3=O)c1,-86.6*
O=[N+]([O-])c1ccc2nc(-c3ccccc3)n(OCc3ccc(Cl)cc3)c2c1,-86.5*
Cc1ccc(NC(=O)c2ccc(Br)o2)cc1S(=O)(=O)N(C)C,-125.4*
Cc1cc(O)c(C(=O)Nc2cccc(Cl)c2)c(=O)n1C,-103.8*
Cc1ccc(-c2cc(C(=O)Nc3ccc4c(c3)OCCO4)c3ccccc3n2)cc1,-74.3*
Cc1cc(N2CCCCC2)n2ncc(-c3ccc(Cl)cc3)c2n1,-181.3*
Oc1ccccc1CNc1ccc2c(c1)OCCO2,-71.8*
c1ccc(SCc2cc(-c3ccccc3)no2)cc1,-143.3*
CCCOC(=O)c1ccc(NC(=O)/C=C/c2cccs2)cc1,-209.0*
COc1ccc(CCn2c(C3CCCCC3)nc3c(c(=O)c4ccccc4n3C)c2=O)cc1,75.0
N=c1oc2ccc(Cl)cc2cc1C(=O)Nc1ccc(F)cc1,-67.7*
O=C(N/N=C/C(Cl)=C\c1ccccc1)c1cccs1,-92.0*
c1ccc(-c2cccc(-c3ccccn3)n2)nc1,76.6
CCOC(=O)c1cn2ccc(C)cc2n1,-107.3*
COCCCNC(=O)C(=O)Nc1ccc2c(c1)N(S(=O)(=O)c1cccs1)CCC2,56.8
O=c1c2c(nc3cc(-c4ccccc4)[nH]n13)CCS2,-98.9*
SMILES,aSyn 5UTR act
CCOC(=O)C1CCCN(C(=O)CCc2nnc(-c3ccc(C(C)=O)s3)o2)C1 (stereo not given),-134.4*
CC(NC(=O)Cn1ncc(Cl)c(Cl)c1=O)C12CC3CC(CC(C3)C1)C2 (stereo not given),88.0
O=[N+]([O-])c1ccc2oc(-c3ccccc3)nc2c1,-236.1*
C/C(=N\NC(=O)c1cc(-c2cccnc2)nc2ccccc12)c1ccccc1O,85.7
O=C(CC(Nc1ccc(F)cc1)C(=O)O)c1ccccc1 (stereo not given),-171.1*
COc1cccc(Cn2c(=O)sc3ccccc3c2=O)c1,-78.5*
CC(C)OCCCNC(=O)C(=O)N/N=C/c1ccc(OCc2ccccc2)cc1,-66.8*
CCOc1ccc(N)c(SSc2cc(OCC)ccc2N)c1,-121.3*
O=C(O)c1cc(S(=O)(=O)Nc2ccc3c(c2)OCCO3)c(Cl)cc1Cl,-82.1*
CN(CCCC(=O)O)c1ccc(N=Nc2ccc([N+](=O)[O-])cc2)cc1,-65.4*
Cn1cc(Br)c(C(=O)Nc2sc3c(c2C(N)=O)CCC3)n1,-94.6*
c1ccc(-c2cnc(CSc3nnc4ccccn34)o2)cc1,-94.0*
CCN(CC)c1ccc2cc(NC(=O)CCC(=O)O)c(=O)oc2c1,120.2
COc1ccc(CNC(=O)c2ccc(N3CCCC3=O)cc2)cc1,-71.0*
Cc1ccc(NC(=O)CCn2nnc3ccccc32)cc1,-84.2*
[O-]/C(=C(\C(=S)Nc1ccc(Cl)cc1)[n+]1ccccc1)c1ccc(OC(F)F)cc1,-78.8*
Fc1ccc(C(CCCn2nnc(-c3cccnc3)n2)c2ccc(F)cc2)cc1,-102.6*
O=C(N/C(=C/c1cccc(Br)c1)c1nc(=S)[nH][nH]1)c1ccccc1,-77.1*
Cc1cc(C)nc(NC(=O)/C=C/c2cccs2)c1,-155.3*
CCCNc1nc(-c2ccccc2)c(C(=O)OCC)cc1C#N,93.9
O=C(Nc1cc2nn(-c3ccccc3)nc2cc1Cl)c1ccco1,-128.8*
COc1ccc(C)cc1NC(=O)c1cc2c(s1)CCC2,-143.5*
COC(=O)c1c(-c2ccc(F)cc2)csc1NC(=O)c1ccco1,-128.7*
O=C(CC1C(=O)NCCN1Cc1ccc(F)cc1Cl)NCc1ccon1 (stereo not given),-68.1*
Cc1cc(C)nc(Nc2ccc(C(=O)O)cc2)n1,-156.7*
SMILES,aSyn 5UTR act
CCOC(=O)C1CCN(C(=O)c2cc(COc3ccc(F)cc3F)on2)CC1,-144.0*
CN(C)c1ccc(-c2nnn(Cc3ccccc3Br)n2)cc1,-65.8*
CC(C)(C)c1ccc(OCc2ccc(C(=O)NN)o2)cc1,-106.9*
O=C(c1cc(COc2ccc(F)cc2F)on1)N1C[C@H]2CC[C@H]1C2,-98.5*
COc1ccc(CNc2nc3ccccc3n2C)c(OC)c1,-87.8*
N#Cc1c(N2CCSCC2)nsc1-c1ccccc1Cl,-62.6*
O=C(Nc1ccc(OC(F)F)c(Cl)c1)c1ccccn1,-92.0*
N#C/C(=C/c1ccc(N2CCCCC2)cc1)c1cccc(F)c1,-134.9*
Cc1cc(NC(=O)C(Cl)c2ccccc2)no1 (stereo not given),-74.0*
N#CCN1CCN(CC(=O)Nc2ccc(OCc3ccccc3)cc2)CC1,-62.4*
CCCc1nc2oc3c(NCCCN(C)C)ncnc3c2c2c1CCCC2,107.7
COC(=O)c1ccc(OS(=O)(=O)N(C)C)cc1,-87.8*
COc1ccc(/C(N)=N/OC(=O)c2ccc3c(c2)OCO3)cc1,-98.3*
COC(=O)c1ccc(NC(=O)C2CC3CCC2C3)cc1 (stereo not given),-193.9*
COc1ccc(Nc2nc3ccc(OC)cc3s2)cc1,-119.7*
CC1=NC(=O)C(N=Nc2ccccc2)N1c1ccccc1 (stereo not given),-109.4*
CCC1(c2ccccc2)NC(=S)N(c2ccc(C)cc2)N1 (stereo not given),-85.4*
O=C(Nc1ccc(N2CCCC2)c(Cl)c1)c1ccc(Br)o1,-177.0*
N/C(Cc1nc(-c2ccc(Br)cc2)cs1)=N\O,-95.8*
CN(C)S(=O)(=O)c1ccc(-c2cn3ccccc3n2)cc1,-193.7*
Cc1ccc(-c2nnc(SCC(C)C)n2C)cc1,-146.0*
Cc1ccc(SCC(=O)Nc2ccc(N3CCN(C)CC3)c(F)c2)cc1,-81.9*
Cc1ccc(C(=O)c2sc3nc4c(cc3c2N)CCC4)cc1,-132.4*
COn1c(-c2ccccc2)nc2ccc(Cl)cc21,-137.6*
Clc1ccc(-c2cc(CSc3cccc(Cl)c3)on2)cc1,-66.8*
SMILES,aSyn 5UTR act
O=C(OCc1ccc(C(=O)c2ccccc2)cc1)c1cccc(-c2nnc(-c3ccccc3)o2)c1,-79.8*
CCc1ccc(NC(=O)c2nc(S(=O)(=O)Cc3ccccc3)ncc2Cl)cc1,90.7
COc1ccc(Nc2nc(C)cc(C)n2)cc1Cl,-114.2*
COc1ccc(OCC(=O)Nc2nc3ccccc3[nH]2)cc1,-122.6*
O=C(Nc1ccccc1)C1=C[C@@H](c2ccccc2)C[C@@H](OCc2ccc(CO)cc2)O1,-94.2*
O=C(Nc1ccccn1)c1csc2c1CCCC2,-162.8*
O=C(CSc1ccccc1)Nc1ccc2c(c1)OCCO2,-63.5*
FC(F)Sc1ccc(NC(=S)NCc2ccccc2)cc1,-70.3*
Cc1cnn(-c2cc(N/N=C/c3ccc(F)cc3)ncn2)c1,-85.9*
COc1cc(NC2c3ccccc3C(=O)N2c2ccc(C)cn2)cc(OC)c1OC (stereo not given),-76.9*
Cc1ccc(N=Cc2ccc(O)cc2O)cc1F,-83.6*
Nc1nc(-c2cc(-c3ccccc3)no2)cs1,-173.6*
